AmpC detergent = AmpC beta-lactamase inhibition with detergent present; P00811; AmpC hydrolysis of nitrocefin, absorbance 480 nm, 0.01% Triton; Potency, µM (top dose mostly 114 µM), for inactives: at the top dose activity change, negative = inhibition, most hits filed as inhibitors; actives 0.041% (n = 370,000);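 further: 0% = no-compound wells and -100% = no-enzyme wells; nearly all actives have a fitted effect of over 25% in size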
Target sequence (P00811 whole entry, looked up): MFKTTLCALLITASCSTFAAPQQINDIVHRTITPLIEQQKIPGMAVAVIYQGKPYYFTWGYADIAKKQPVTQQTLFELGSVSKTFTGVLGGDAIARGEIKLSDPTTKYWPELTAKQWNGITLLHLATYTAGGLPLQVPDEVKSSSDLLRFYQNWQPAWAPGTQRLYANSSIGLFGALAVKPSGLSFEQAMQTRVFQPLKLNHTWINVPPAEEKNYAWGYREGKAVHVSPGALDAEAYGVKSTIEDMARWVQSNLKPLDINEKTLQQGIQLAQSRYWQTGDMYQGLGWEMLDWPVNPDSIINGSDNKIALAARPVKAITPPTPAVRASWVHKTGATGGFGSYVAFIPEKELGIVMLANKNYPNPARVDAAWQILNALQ
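AmpC (5.3 nM in the dispensed reagent) in 20 mM phosphate pH 7.0 with 0.01% (detergent screen) or 0.0001% Triton X-100 was preincubated with compounds for 15 min at room temperature. Nitrocefin was then added from an 800 uM solution, and hydrolysis was followed at 480 nm.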
Sm TGR inh = inhibitors of Schistosoma mansoni thioredoxin glutathione reductase; Potency, µM (doses to about 114 µM), inactives show top-dose activity change, negative = inhibition, usual class: inhibitors; purified TGR, DTNB reduction, TNB absorbance 405 nm; actives 3% (n = 360,000); Q962Y6; further: nearly all actives have a fitted effect of over 60% in size
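Kinetic colorimetric format: TGR-catalysed, NADPH-driven DTNB reduction monitored via TNB absorbance. Enzyme dispensed at 20 nM; compound exposure 15 min at room temperature before reaction start.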
AmpC no deterg = AmpC beta-lactamase inhibition without detergent; AmpC nitrocefin hydrolysis, absorbance 480 nm, 0.0001% Triton; Potency, µM (doses to about 57.1 µM), without a hit: at the top dose activity change, negative = inhibition, most hits filed as inhibitors; actives 0.52% (n = 330,000);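 further: plate controls were no compound for no effect and no enzyme for full effect; nearly all actives have a fitted effect of over 20% in size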
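20 mM phosphate pH 7.0 + 0.01% (detergent screen) or 0.0001% Triton X-100; 5.3 nM AmpC reagent; cpd preinc 15 min RT; nitrocefin (800 uM stock) to start; A480 q20 s × 4 min; Activity was normalised to no-enzyme and no-compound control wells.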
* = called active by the depositor; [ ] = remark or other dose. Only some compounds are listed: those with a hit (about 3.3% of all), similar ones and a draw of the others. The call rests on the fitted dose curve; in most records, active means well fitted curve in the direction sought with a large enough effect; inconclusive means small, poorly fitted or top-dose-only effect, or another doubt; inactive means no such curve, though single readings can be large; an effect the other way counts as inactive or inconclusive. Unless noted, on the % scale 0 is the no-effect control and ±100 the full control effect; potency means the concentration at half of the fitted maximal effect.

Results for CN1CCc2nc(SCc3ccc(C(C)(C)C)cc3)c(C#N)cc2C1 ?
AmpC detergent: -20.2%; Sm TGR inh: 0.8%; AmpC no deterg: 149.1%

What do the screens show for `Cc1ccc(-n2cccc2/C=C2/NC(=O)N(CC(=O)Nc3cccc(C)c3)C2=O)cc1`?
AmpC detergent: inconclusive; Sm TGR inh: -23.3%; AmpC no deterg: 31.6µM*

What do the screens show for `CNc1nc(SC(C)C(=O)Nc2ccc(Cl)c(Cl)c2)nc(N2CCOCC2)n1` (configuration not stated)?
AmpC detergent: 3.3%; Sm TGR inh: 1.2%; AmpC no deterg: -27.3%

Results for COc1ccc(Nc2nc(N)nc(CCl)n2)cc1 ?
AmpC detergent: 7.3%; Sm TGR inh: 35.5µM*; AmpC no deterg: -22.6%

What do the screens show for `CSc1cccc(NC(=O)/C=C/c2ccccc2)c1`?
AmpC detergent: inconclusive; Sm TGR inh: 1.6%; AmpC no deterg: -32.7%

Results for Cc1ccccc1N1CC(C(=O)Nc2nnc(SCC(=O)Nc3nccs3)s2)CC1=O (configuration not stated) ?
AmpC detergent: 5.6%; Sm TGR inh: -0.4%; AmpC no deterg: 28.2µM*

How did O=C(CCN1CCN(c2ccccc2)CC1)N/N=C/c1ccc(O)c(O)c1O do in these assays?
AmpC detergent: -15.0%; AmpC no deterg: -13.4%

How did Cc1ccc(C(CC(=O)c2ccc(Cl)cc2)C(=O)O)cc1 (configuration not stated) do in these assays?
AmpC detergent: -3.1%; Sm TGR inh: -3.4%; AmpC no deterg: -15.8%

How did CCC(C)(C)n1nnnc1C(c1ccc(O)c(OC)c1)N1CCc2ccccc2C1 (configuration not stated) do in these assays?
AmpC detergent: 0.6%; Sm TGR inh: 0.251µM*; AmpC no deterg: -19.3%

How did CCC(=O)Nc1ccc(C(=O)Cn2ncc(Cl)c(Cl)c2=O)cc1 do in these assays?
AmpC detergent: -7.7%; Sm TGR inh: 2.82µM*; AmpC no deterg: -5.0%

Results for O=C(NCCSCc1ccco1)Nc1ccccc1 ?
AmpC detergent: -2.9%; Sm TGR inh: 35.5µM*; AmpC no deterg: inconclusive

How did COc1ccc(-c2csc(NC(=S)NC(=O)/C=C/c3ccco3)n2)cc1Br do in these assays?
AmpC detergent: 8.1%; Sm TGR inh: -32.5%; AmpC no deterg: -26.2%

What do the screens show for `COc1cc(C)nc(NC(=S)N(C)C(=O)c2ccccc2)n1`?
AmpC detergent: -3.4%; Sm TGR inh: 10.4%; AmpC no deterg: -19.4%

Results for Cc1cc(C)c(NC(=O)CSc2nnc(-c3ccncc3)n2Cc2ccco2)c(C)c1 ?
AmpC detergent: -8.5%; Sm TGR inh: inconclusive; AmpC no deterg: 111.9%

Results for O=C(Nc1nccs1)C(=O)c1c[nH]c2ccccc12 ?
AmpC detergent: 1.3%; Sm TGR inh: -3.9%; AmpC no deterg: -24.6%

What do the screens show for `Cc1ccc(C)c(S(=O)(=O)N2CCN(CC(=O)N3CCc4ccccc4C3)CC2)c1`?
AmpC detergent: 0.1%; Sm TGR inh: 4.3%; AmpC no deterg: 141.8%

What do the screens show for `COC(=O)C1=C(C)OC(N)=C(C#N)C1c1ccccc1` (configuration not stated)?
AmpC detergent: -3.7%; Sm TGR inh: -3.2%; AmpC no deterg: -17.8%

What do the screens show for `CC(C(=O)O)n1c2ccccc2c2cnn(C)c(=O)c21` (configuration not stated)?
AmpC detergent: -2.7%; Sm TGR inh: -5.9%; AmpC no deterg: -21.5%

How did Cc1nn2c3c(cnc2c1-c1ccccc1)C(=O)CC(c1ccccc1)C3 (configuration not stated) do in these assays?
AmpC detergent: -13.9%; Sm TGR inh: 12.2%; AmpC no deterg: -2.0%

What do the screens show for `COc1ccc(NC(=O)c2sc3nc(-c4cc5ccc(OC)cc5oc4=O)[nH]c(=O)c3c2C)cc1`?
AmpC detergent: -1.4%; Sm TGR inh: 11.5%

How did Cc1ccc2cc(C3CC(c4ccco4)=NN3C(=O)CCCC(=O)O)c(Cl)nc2c1 (configuration not stated) do in these assays?
AmpC detergent: -7.1%; Sm TGR inh: inconclusive; AmpC no deterg: 53.1%

How did Cc1ccc(CN2CCN(C(=O)C3CCCO3)CC2)cc1 (configuration not stated) do in these assays?
AmpC detergent: -0.8%; Sm TGR inh: -13.6%; AmpC no deterg: -6.3%

Results for COc1cccc2c1NC(C(=O)O)C1CC=CC21 (configuration not stated) ?
AmpC detergent: inconclusive; Sm TGR inh: 7.08µM*; AmpC no deterg: -58.2%

Results for COc1ccc(-c2nc(S(=O)(=O)c3ccccc3)c(N3CCOCC3)o2)cc1 ?
AmpC detergent: -13.0%; Sm TGR inh: 39.8µM*; AmpC no deterg: -1.8%

Results for O=C(N/N=C/c1ccc(O)cc1O)c1ccc(CN2C(=O)c3cccc4cccc2c34)cc1 ?
AmpC detergent: 0.9%; AmpC no deterg: 7.08µM*

Results for Cc1nc(N2CCN(C(=O)c3ccco3)CC2)c2c3c(sc2n1)CC(C)CC3 (configuration not stated) ?
AmpC detergent: 0.7%; Sm TGR inh: 0.0%; AmpC no deterg: 141.7%

How did O=c1n(-c2ccccc2)c(=O)n2n1CC(O)C2 do in these assays?
AmpC detergent: 1.8%; Sm TGR inh: 7.4%; AmpC no deterg: -3.8%

How did CN1CCc2nc(SCC(=O)Nc3ccc(F)cc3)c(C#N)cc2C1 do in these assays?
AmpC detergent: 2.1%; Sm TGR inh: 28.2µM*; AmpC no deterg: -12.5%

Results for Cc1ccc(C(=O)O)cc1-c1ccc(/C=C2\SC(=O)N(CC(=O)Nc3ccccc3)C2=O)o1 ?
AmpC detergent: 56.2µM*; AmpC no deterg: -27.9%

What do the screens show for `O=C(COc1ccc(Cl)cc1)Nc1ccc2c(c1)nc1n2CCOC1`?
AmpC detergent: 0.3%; Sm TGR inh: -1.0%; AmpC no deterg: 4.2%
